HEK293 cAMP ctrl: counter-screen for TSHR agonists: cAMP increase in parental HEK293. parental HEK293 CNG cAMP sensor, membrane potential fluorescence. Potency, µM (titrated, usually from 57.1 µM), for the others: at the highest dose activation, actives largely listed as activators. actives 2.5% (n = 73,000); also: % of control where 0% means no effect; nearly all actives have a fitted effect of over 55% in size
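Parental HEK 293 cells stably expressing a cAMP-gated CNG channel were loaded with membrane potential dye containing 100 uM RO 20-1724 for 60 min. Compound added for 30 min; depolarization read as fluorescence intensity at 590 nm.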
TSHR ag: TSH receptor (human) agonism; P16473; HEK293-CNG-TSHR cells (CNG channel as cAMP sensor), membrane potential dye, cAMP; Potency, µM (titrated, usually from 57.1 µM), without a hit: top-dose activation, hits mostly activators; actives 0.48% (n = 73,000); AID 926; active = well fitted activation curve with a large enough effect in the main read-out, with a control signal flat, not every such curve was filed as active; inconclusive = small, poorly fitted or top-dose-only effect, or a change in a side signal; inactive = no such curve, though single readings can be large or run the other way; % of control where 0% means no effect;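 also: the control signal comes from parental cells without the receptor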
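cAMP rise detected as CNG-channel membrane depolarization by fluorescent dye (emission 590 nm), 30 min after compound, following 60 min dye loading containing 100 uM RO 20-1724 at room temperature. Cells: TSHR/CNG HEK 293, with parental CNG HEK 293 as control.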
Casp7 inh: allosteric or competitive inhibitors of human caspase-7 | P55210 | recombinant caspase-7, Ac-DEVD-AFC fluorescence rate | Potency, µM (doses to about 57.5 µM), without a hit: at the highest dose activity change, negative = inhibition, most hits filed as inhibitors | actives 0.02% (n = 75,000) | AID 889; active = well fitted inhibition curve with a large enough effect in the main read-out, with a control signal flat, not every such curve was filed as active; inconclusive = small, poorly fitted or top-dose-only effect, or a change in a side signal; also: % of control where 0% means no effect
ERK AVP inh: inhibitors of vasopressin-stimulated ERK signaling pathway; HEK293-V1b, vasopressin-stimulated pERK AlphaScreen; actives 0.99% (n = 72,000); Potency, µM (series often up to 57.5 µM), inactives show at the highest dose activity, negative = inhibition, usual class: inhibitors; AID 995; also: % is scaled to controls: 0 for no effect and ±100 for the full control effect; nearly all actives have a fitted effect of over 55% in size
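HEK293 cells stably expressing V1b receptor, seeded overnight in 1% FBS, were treated with compounds for 30 min at 37C, then stimulated 5 min with 25 nM vasopressin; phospho-ERK read by AlphaScreen SureFire after lysis.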
ALOX15 inhib: 15-hLO (ALOX15) enzyme inhibition. P16050. purified 15hLO-1, xylenol orange hydroperoxide absorbance. Potency, µM (highest dose often 57.1 µM), without a hit: at the top dose activity change, negative = inhibition, hits mostly inhibitors. actives 1.4% (n = 74,000). AID 887; also: % is scaled to controls: 0 for no effect and ±100 for the full control effect; nearly all actives have a fitted effect of over 55% in size
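Quantitative HTS in 25 mM Hepes pH 7.5 containing 0.01% Triton X-100: human 15hLO-1 at 40 nM, arachidonic acid at 50 uM, 6 min turnover. Product quantified via ferrous oxidation/xylenol orange, 573:405 nm absorbance ratio.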
Caspase-1 inhib: caspase-1 (human) inhibition, allosteric or competitive | Potency, µM (doses to about 57.5 µM), inactives show at the highest dose activity change, negative = inhibition, most hits filed as inhibitors | Caspase-1 enzyme, Ac-WEHD-AFC fluorogenic rate | actives 0.03% (n = 75,000) | P29466;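 also: plate controls were vehicle for no effect and no substrate for full effect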
An asterisk follows results filed as active; ? = inconclusive; · = no result shown; [ ] = remark or other dose. Shown are actives, neighbours in structure and some others; about 4.8% of the full set was active somewhere. Unless noted, calls follow the shape of the dose curve; as a rule, active = well fitted curve in the direction sought with a large enough effect; inconclusive = small, poorly fitted or top-dose-only effect, or another doubt; inactive = no such curve, though single readings can be large; an effect the other way counts as inactive or inconclusive. Potency is read from the fitted curve at half-maximal effect.

SMILES	HEK293 cAMP ctrl	TSHR ag	Casp7 inh	ERK AVP inh	ALOX15 inhib	Caspase-1 inhib
CCn1c(=O)cc(SCC(=O)N2CCOCC2)c2ccccc21	-2%	-2%	-2%	-20%	6%	0%
CCCn1c(-c2ccc(OC)cc2)nc2ccccc21	25µM*	?	1%	-25%	0%	-3%
Cc1noc(C)c1COC(=O)Cc1ccc(Cl)c(Cl)c1	23%	23%	-2%	34%	25µM*	0%
COc1ccc(-n2c(C)cc(C(=O)Cn3c(NCCO)nc4ccccc43)c2C)cc1	21%	11%	-1%	10µM*	-21%	0%
Cc1cccc(N2CCN(C(=O)c3ccc(CS(=O)(=O)c4ccccc4C)o3)CC2C)c1 (stereo not given)	25µM*	?	-4%	?	-11%	-2%
CC(C)Oc1ccc(C2/C(=C(/O)c3ccc(F)cc3)C(=O)C(=O)N2CCCN(C)C)cc1 (stereo not given)	-6%	-2%	1%	-5%	8%	0%
COc1ccc(-c2nc3cnccn3c2Nc2ccc3c(c2)OCO3)cc1	-31%	?	-3%	·	-10%	-3%
COc1cc(/C=C\C(=O)CC(=O)/C=C\c2ccc(O)c(OC)c2)ccc1O	-36%	?	·	·	·	·
CC(C)=CC1C(C(=O)Nc2ccc(Br)cn2)C1(C)C (stereo not given)	25µM*	?	2%	5%	-5%	-4%
O=C(COc1ccccc1)N(Cc1ccco1)c1ccc(O)cc1	22%	20µM*	-1%	-26%	-6%	0%
COc1cccc(-c2ccc3ncnc(NCc4cnc(C)cn4)c3c2)c1	14%	15%	-5%	-8%	9%	-4%
COc1ccc(OCc2nn3c(-c4ccccn4)nnc3s2)cc1	6%	14%	0%	-12%	5%	2%
CCCCCc1cc(O)c2c(C)cc(=O)oc2c1	3.2µM*	?	1%	-4%	-6%[11.4 µM]	-4%
CSc1nc(-c2ccco2)nn1S(=O)(=O)c1ccccc1	?	?	2%	-15%	-13%	-3%
O=C(NCc1ccc2c(c1)OCO2)c1cccc(Cl)c1	16%	·	1%	-17%	-5%	0%
O=C(Nc1cnccn1)c1ccncc1	14%	21%	-1%	-24%	-3%	0%
O=C(c1noc2c1CCc1ccccc1-2)N1CCCc2ccccc21	25µM*	?	-3%	17%	?	-2%
Clc1ccccc1C(Nc1ncccn1)Nc1ncccn1	-1%[11.4 µM]	-1%[11.4 µM]	-1%[11.5 µM]	14%[11.5 µM]	0%[11.4 µM]	-4%[11.5 µM]
COc1ccc(OC)c(NC(=O)c2cc3ccccc3o2)c1	32µM*	?	0%	-6%	-7%	-6%
CCOC(=O)C1CCCN(Cc2ccc(OC)cc2OC)C1 (stereo not given)	32µM*	?	-1%	47%	-8%	-1%
CC(C)(Oc1ccc(Cl)cc1)C(=O)O	14%	4%	-1%	1%	-8%[25.6 µM]	1%
CCOC(=O)c1ccc(N2C(=O)c3n[nH]c(C)c3C2c2ccccc2)cc1 (stereo not given)	32µM*	?	2%	?	-28%	0%
CCc1nc(SCC(=O)NCc2ccco2)c2c3c(sc2n1)CCCC3	5µM*	?	-3%	1%	8%	1%
COc1ccc(-n2nc(C(=O)Nc3ccc4c(c3)OCO4)c3c4ccccc4n(C)c3c2=O)cc1	16µM*	?	-1%	-14%	8%	-1%
CSc1nc(C)c(C(=O)Nc2ccccc2)c(C)c1C#N	25µM*	?	-3%	25%	-9%	-2%
SMILES	HEK293 cAMP ctrl	TSHR ag	Casp7 inh	ERK AVP inh	ALOX15 inhib	Caspase-1 inhib
COc1ccccc1C(=O)N1CCN(c2ccccn2)CC1	5%	-1%	1%	·	3%	-1%
O=C1C2=C(Nc3cc([N+](=O)[O-])ccc3N2)O[C@@H]1c1c[nH]c2ccc(COc3ccccc3)cc12	-4%[11.4 µM]	-1%[11.4 µM]	1%[11.5 µM]	0%[11.5 µM]	7%[11.4 µM]	-2%[11.5 µM]
COc1cc2[nH]c3c(N4CCN(c5ccccn5)CC4)ncnc3c2cc1OC	-5%	-7%	-1%	25µM*	-21%	-1%
COCCNC(=O)C(c1ccc(C)o1)N(C(=O)c1snc(C(N)=O)c1N)c1cc(C)cc(C)c1 (stereo not given)	28%	22%	-6%	-11%	-2%	-10%
COC(=O)c1cc2sccc2n1CC(=O)Nc1cccc(SC)c1	25µM*	?	-3%	-2%	22%	-1%
CCCn1c(NC(=O)C2CCN(S(=O)(=O)c3cccs3)CC2)nc2ccccc21	?	?	-3%	13µM*	12%	-1%
COc1cc(-c2oc3cc(O)ccc3c(=O)c2O)ccc1O	·	·	?	?	13µM*	·
CCCC(=O)N(c1ccc(OCC)cc1)C1C=CS(=O)(=O)C1 (stereo not given)	3.2µM*	?	-2%	3%	0%	0%
Cc1ccc(S(=O)(=O)NCc2ccccc2)cc1	26%	25%	-1%	13%	-2%[25.6 µM]	0%
Cn1cccc1C(=O)N1CCC2(CCCN(c3ccc(-c4ccccc4)cc3)C2)CC1	-4%	7%	-5%	-11%	?	-5%
O=C(NCCc1c[nH]c2ccccc12)C(F)(F)C(F)F	-4%	0%	-1%	53%	-1%	-1%
CCCN1Cc2cccc(C(=O)Nc3ccc4c(c3)OCO4)c2C1=O	?	?	-2%	17%	-6%	-4%
CCOC(=O)c1ccc(Oc2cc(C)nc(SC)n2)cc1	3.2µM*	?	-1%	9%	-15%[11.4 µM]	-2%
CCC(C)C1NC(=O)C(CCNCS(=O)(=O)O)NC(=O)C(NC(=O)C(CCNCS(=O)(=O)O)NC(=O)C(NC(=O)C(CCNCS(=O)(=O)O)NC(=O)CCCCC(C)C)C(C)O)CCNC(=O)C(C(C)O)NC(=O)C(CCNCS(=O)(=O)O)NC(=O)C(CCNCS(=O)(=O)O)NC(=O)C(C(C)CC)NC1=O (stereo not given)	·	·	-5%	20%	3.2µM*	-10%
